Test results from PMC7826789 (International Journal of Molecular Sciences, 2021).

What was measured:
Settings in all cases: Compound Concentration (nM):1000
[1] = tested on: RET(V804M)
[2] = tested on: RET
[3] = tested on: RIOK1
[4] = tested on: RIOK2
[5] = tested on: RIOK3
[6] = tested on: RIPK1
[7] = tested on: RIPK2
[8] = tested on: RIPK4
[9] = tested on: T1, RIPK5
T1 construct: gene DSTYK

[10] = tested on: ROCK1
[11] = tested on: ROCK2
[12] = tested on: ROS1
[13] = tested on: RPS6KA4(Kin.Dom.1-N-terminal)
[14] = tested on: RPS6KA4(Kin.Dom.2-C-terminal)
[15] = tested on: RPS6KA5(Kin.Dom.1-N-terminal)
[16] = tested on: RPS6KA5(Kin.Dom.2-C-terminal)
[17] = tested on: T2, RSK1(Kin.Dom.1-N-terminal)
T2 construct: gene RPS6KA1

[18] = tested on: T3, RSK1(Kin.Dom.2-C-terminal)
T3 construct: gene RPS6KA1

[19] = tested on: T4, RSK2(Kin.Dom.1-N-terminal)
T4 construct: gene RPS6KA3

[20] = tested on: T5, RSK2(Kin.Dom.2-C-terminal)
T5 construct: gene RPS6KA3
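Note: KINOMEscan scanMAX binding as percent activity remaining versus control; lower means stronger binding.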

SMILES | Percent Control [1] | Percent Control [2] | Percent Control [3] | Percent Control [4] | Percent Control [5] | Percent Control [6] | Percent Control [7] | Percent Control [8] | Percent Control [9] | Percent Control [10] | Percent Control [11] | Percent Control [12] | Percent Control [13] | Percent Control [14] | Percent Control [15] | Percent Control [16] | Percent Control [17] | Percent Control [18] | Percent Control [19] | Percent Control [20]
C[C@@H](Oc1cc(-n2cnc3ccc(OC4CCN(C)CC4)cc32)sc1C(N)=O)c1ccccc1Cl [GSK579289A] | 84% | 99% | 13% | 91% | 34% | 89% | 87% | 33% | 93% | 87% | 83% | 100% | 100% | 3.2% | 100% | 38% | 71% | 86% | 23% | 98%
O=C1Nc2ccc(C(=O)c3ccco3)cc2C1=Cc1cc(Cl)c(O)c(Cl)c1 [GW406108X] | 28% | 96% | 46% | 73% | 30% | 100% | 75% | 91% | 54% | 77% | 45% | 100% | 100% | 49% | 100% | 67% | 78% | 16% | 26% | 85%
Cl.O=S1CCN(Cc2ccc(-c3ccc4ncnc(Nc5ccc(OCc6ccccc6)c(F)c5)c4c3)o2)CC1 [GW576924A] | 100% | 100% | 93% | 83% | 100% | 100% | 43% | 92% | 87% | 100% | 94% | 100% | 100% | 100% | 100% | 100% | 100% | 100% | 100% | 100%
Cc1cc(O)cc(C)c1/C=C/c1cncc(C(N)=O)c1 [GW435821X] | 100% | 100% | 99% | 100% | 93% | 100% | 21% | 100% | 93% | 100% | 100% | 86% | 100% | 98% | 100% | 100% | 100% | 100% | 100% | 96%
COc1cccc(-n2ncc3c(N/N=C/c4ccncc4)ncnc32)c1 [GW784752X] | 87% | 97% | 79% | 75% | 94% | 89% | 38% | 3.9% | 100% | 74% | 84% | 100% | 100% | 70% | 100% | 100% | 94% | 100% | 100% | 86%
COc1ccc2[nH]c3c4[nH]c5ccc(OC)cc5c4c4c(c3c2c1)C(=O)NC4=O [GW296115X] | 21% | 41% | 58% | 89% | 100% | 90% | 60% | 83% | 27% | 72% | 73% | 24% | 71% | 25% | 53% | 66% | 49% | 100% | 21% | 95%
CN(C)c1cc2c(Nc3ccc4c(cnn4Cc4ccccc4)c3)ncnc2cn1 [GW282974X] | 89% | 86% | 98% | 100% | 100% | 53% | 27% | 74% | 90% | 100% | 96% | 100% | 93% | 89% | 100% | 92% | 97% | 100% | 95% | 100%
O=C(Nc1n[nH]c2nc(-c3ccc(O)cc3)c(Br)cc12)C1CC1 [SB-725317] | 96% | 100% | 55% | 82% | 56% | 100% | 100% | 90% | 100% | 100% | 98% | 91% | 100% | 1.2% | 100% | 43% | 100% | 100% | 65% | 97%
COc1ccc2c(-c3ccnc(Nc4cccc(OC(F)(F)F)c4)n3)cnn2n1 [GW810372X] | 100% | 100% | 42% | 29% | 51% | 100% | 100% | 77% | 100% | 100% | 100% | 96% | 100% | 100% | 100% | 87% | 100% | 100% | 95% | 90%
CCc1ccc(Oc2nccc(-c3c(-c4ccc(F)cc4)ncn3C3CCNCC3)n2)cc1 [SB-242719] | 100% | 100% | 57% | 97% | 72% | 100% | 59% | 100% | 82% | 100% | 90% | 61% | 100% | 73% | 98% | 87% | 99% | 77% | 97% | 94%
COc1cc(N2CCN(C(C)C)CC2)ccc1Nc1nc(Nc2ccc(F)cc2C(=O)NC[C@@H](O)CO)c2cc[nH]c2n1 [GSK1392956A] | 88% | 85% | 66% | 27% | 79% | 76% | 100% | 84% | 25% | 87% | 100% | 52% | 100% | 33% | 100% | 47% | 27% | 78% | 5.7% | 100%
COc1cc(C=NNc2ncnc3c2cnn3-c2ccccc2)ccc1O [GW513184X] | 100% | 44% | 32% | 45% | 16% | 96% | 50% | 9.1% | 90% | 97% | 88% | 99% | 100% | 82% | 100% | 85% | 100% | 100% | 88% | 71%
CN(C)CCNC(=O)Nc1ccc(N(C)c2ccnc(Nc3ccc(CS(C)(=O)=O)cc3)n2)cc1.Cl [GW830900A] | 86% | 60% | 9.5% | 90% | 17% | 99% | 94% | 60% | 32% | 9.4% | 9.1% | 61% | 100% | 88% | 100% | 100% | 100% | 84% | 73% | 82%
COc1cc(C)c(N(C)C(=O)CN(C)C)cc1Nc1nc(Nc2cccc(F)c2C(N)=O)c2cc[nH]c2n1 [GSK2219385] | 71% | 87% | 73% | 74% | 74% | 95% | 100% | 74% | 88% | 100% | 100% | 84% | 92% | 68% | 100% | 90% | 56% | 96% | 21% | 100%
NS(=O)(=O)c1ccc(N/N=C2\C(=O)Nc3ccc(C(=O)NCc4ccncc4)cc32)cc1 [GW300657X] | 84% | 92% | 62% | 77% | 63% | 89% | 100% | 72% | 47% | 64% | 56% | 100% | 87% | 42% | 100% | 19% | 94% | 83% | 79% | 87%
NS(=O)(=O)c1ccc(N/N=C2\C(=O)Nc3ccc(C(=O)NCCc4c[nH]cn4)cc32)cc1 [GW300660X] | 100% | 100% | 74% | 100% | 78% | 100% | 100% | 80% | 59% | 67% | 40% | 100% | 100% | 80% | 100% | 100% | 100% | 100% | 54% | 100%
CCn1c(-c2nonc2N)nc2c(C#CC(C)(C)O)nc(OCCNC)cc21.Cl [GSK949675] | 100% | 96% | 100% | 91% | 100% | 100% | 100% | 100% | 99% | 57% | 78% | 100% | 100% | 5.9% | 91% | 34% | 100% | 100% | 97% | 72%
CC1=C(C(=O)Nc2ccc3[nH]ncc3c2)C(c2ccc(Cl)c(Cl)c2)CC(=O)N1 (stereo not shown) [GSK299115A] | 89% | 76% | 99% | 100% | 86% | 77% | 72% | 78% | 99% | 0% | 0.1% | 98% | 100% | 82% | 100% | 60% | 100% | 81% | 75% | 89%
COc1ccc2cc(-c3c(-c4ccncc4)nc(-c4ccc(S(C)(=O)=O)cc4C)n3C)ccc2c1 [SB-633825] | 97% | 72% | 22% | 92% | 78% | 34% | 81% | 61% | 75% | 78% | 80% | 69% | 100% | 91% | 95% | 51% | 82% | 97% | 62% | 70%
Cl.O=C(Nc1ccc(Oc2ccc3[nH]c(NC(=O)c4ccccc4)nc3c2)cc1)Nc1cc(C(F)(F)F)ccc1F [GW709042A] | 2.7% | 0.6% | 52% | 100% | 33% | 62% | 89% | 100% | 100% | 95% | 85% | 67% | 100% | 77% | 100% | 88% | 100% | 100% | 100% | 90%
